Data from PubChem BioAssay AID2130 (The Scripps Research Institute Molecular Screening Center, 2009).
In all, about 320,000 compounds went through this assay and about 1,700 (0.53%) were called active.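 Rule for the calls: active = inhibition above the campaign mean of all compounds plus 3 SD (cut at about 26% in these data); inactive = the rest.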 Only a selection was taken, and actives are over-represented in it overall.

These compounds were tested against Protein phosphatase methylesterase 1 (Homo sapiens) (UniProt Q9Y570) (assay: PME-1 inhibitors via competitive probe labeling, primary screen, biochemical, fluorescence polarization, FP-Rh probe, HTS (AID 2130;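 note: competitive labeling of PME-1 active site by serine hydrolase directed probe; 0% = PME-1 with DMSO and 100% = wells lacking PME-1 enzyme; inhibitors block probe labeling so polarization falls and inhibition rises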)). Conditions: recombinant PME-1, FP-Rh probe fluorescence polarization; at 5.9 µM; hits give high values.
Chain of Protein phosphatase methylesterase 1 (Homo sapiens) (Q9Y570 whole entry, looked up): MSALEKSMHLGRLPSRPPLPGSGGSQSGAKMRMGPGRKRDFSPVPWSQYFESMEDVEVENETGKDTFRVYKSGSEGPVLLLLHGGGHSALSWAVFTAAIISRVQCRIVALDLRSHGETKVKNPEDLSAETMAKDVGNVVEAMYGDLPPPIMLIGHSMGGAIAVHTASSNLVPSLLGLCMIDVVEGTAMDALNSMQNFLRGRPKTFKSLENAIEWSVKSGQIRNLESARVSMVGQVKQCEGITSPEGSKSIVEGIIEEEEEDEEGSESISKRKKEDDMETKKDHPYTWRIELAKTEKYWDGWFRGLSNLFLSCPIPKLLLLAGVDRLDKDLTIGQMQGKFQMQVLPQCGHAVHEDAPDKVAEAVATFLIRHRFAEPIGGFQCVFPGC
In the case of `O=S(=O)(Nc1ccccc1Cl)c1cccc2nsnc12`, the inhibition is reported as -1.38% (inactive). For `N#C/C(=C/c1ccc(N2CCCCC2)o1)C(=O)NCCc1c[nH]c2ccccc12`, the inhibition was 31.4% (active). `Oc1c(Cl)cc(Cl)c(Cl)c1Cc1c(O)c(Cl)cc(Cl)c1Cl` was tested, and the inhibition was 27% (active). In the case of `COC/C=C/C1=CC2=CC(=O)C(C)(OC(=O)CCC(=O)OC)C(=O)C2=CO1` (configuration not stated), the inhibition is reported as -1.35% (inactive). With `CC(C)CCOc1ccc(C(=O)C[N+]2(C)CCOCC2)cc1` the inhibition was 1.1% (inactive). With `CN(C)C(=O)c1ccc2c(c1)C1C3CCC(C3)C1C(c1ccccc1)N2` (configuration not stated) the inhibition was 8.08% (inactive). For `COc1cc(/C=N\Nc2nc(-c3cccs3)c(NC(C)=O)s2)ccc1O`, the inhibition was 7.62% (inactive). `O=C(Nc1ccc(OC(F)(F)F)cc1)c1ccc2c(c1)no[n+]2[O-]` was tested, and the inhibition was 32% (active). For `CN=C1C=C/C(=N/N=c2\ccn(O)cc2C)C=C1C`, the inhibition was -11% (inactive). For `COc1cc(NS(=O)(=O)c2ccc(NC(=O)c3ccc([N+](=O)[O-])cc3)cc2)ncn1`, the inhibition was 4.2% (inactive). `CN(Cc1ccccc1)C(=O)c1ccc(NC2=NC3CS(=O)(=O)CC3S2)cc1` (configuration not stated) was tested, and the inhibition was 0.07% (inactive). For `COc1ccc(/C=N/Nc2nc3ccccc3o2)cc1OC`, the inhibition was 23.1% (inactive). For `COC(=O)c1ccc(CN2C(=O)NC(c3ccccc3)(c3ccccc3)C2=O)o1`, the inhibition was 0.13% (inactive). For `O=C(Nc1ccccc1C(=O)N1CCOCC1)c1ccc(Cl)cc1`, the inhibition was -4.46% (inactive). `COC(=O)COc1ccc2c(c1C)O/C(=C\c1ccco1)C2=O` was tested, and the inhibition was -9.46% (inactive). In the case of `CCc1ccccc1OCC(=O)Nc1ccc(C)c(S(=O)(=O)N2CCCCCC2)c1`, the inhibition is reported as -30.7% (inactive). With `COc1ccc(CC(=O)NC2CCSc3ccccc32)cc1OC` (configuration not stated) the inhibition was 8.44% (inactive). In the case of `CCOC(=O)N1CCN(C(=O)COCc2cc(-c3ccc4c(c3)OCO4)on2)CC1`, the inhibition is reported as -4.28% (inactive). In the case of `COc1cccc(NC(=O)NCCN2CCCCC2)c1`, the inhibition is reported as 0.47% (inactive). With `COc1ccc(CN(C(=O)CSc2nnc(-c3ccc(OC)c(OC)c3)o2)c2ccc(F)cc2)cc1` the inhibition was -0.21% (inactive). `CCc1nnc(NC(=O)c2cccc(S(=O)(=O)N(C)c3ccc(OC)cc3)c2)s1` was tested, and the inhibition was -0.95% (inactive). With `Cn1nccc1NC(=O)Nc1ccc(OC(F)(F)F)cc1` the inhibition was 8.73% (inactive). In the case of `Cc1nc(NC(=O)c2cccc(Cl)c2)sc1-c1csc(Nc2cccc(Cl)c2)n1`, the inhibition is reported as 32.1% (active). For `COc1ccc(F)cc1C(=O)COC(=O)c1n[nH]c(=O)c2ccccc12`, the inhibition was 2.97% (inactive). With `COCCNC(=O)c1ccccc1NS(=O)(=O)c1ccc(C)c([N+](=O)[O-])c1` the inhibition was -1.62% (inactive). In the case of `O=c1[nH]n(-c2ccc([N+](=O)[O-])cc2)c(=O)c2ccccc12`, the inhibition is reported as 26.6% (active). With `Cc1ccc(N(Cc2ccc(C(=O)Nc3ccccc3C(=O)NCc3ccco3)cc2)S(C)(=O)=O)cc1C` the inhibition was -28.2% (inactive). For `CC(=O)c1c(C)n(-c2ccc(C)cc2)c2ccc(O)cc12`, the inhibition was -0.87% (inactive). With `CCOC(=O)c1c(C)[nH]c(C2=NNC(=NC(C)COC)SC2)c1C` (configuration not stated) the inhibition was -7.22% (inactive). With `CC(=O)N1CC[n+]2c(-c3ccc([N+](=O)[O-])cc3)csc21` the inhibition was -1.65% (inactive). In the case of `Cc1ccc(-c2ccnc3[nH]n(-c4ccccc4)c(=O)c23)cc1`, the inhibition is reported as -2.99% (inactive). In the case of `Oc1ccc(N=Cc2c(O)ccc3ccccc23)cc1`, the inhibition is reported as 52.4% (active). `O=C(NCCS(=O)(=O)N1CCN(c2ccccc2F)CC1)c1ccc(Br)o1` was tested, and the inhibition was 3.82% (inactive). In the case of `CCN1CCN(C(=O)Cn2nc(C)n3c(cc4c(OC)cccc43)c2=O)CC1`, the inhibition is reported as -4.63% (inactive). `COc1ccccc1N1CCN(C(=O)CCS(=O)(=O)c2ccc3c(c2)NC(=O)C(C)S3)CC1` (configuration not stated) was tested, and the inhibition was -1.07% (inactive). In the case of `CCC(=O)c1ccc(OCC(=O)Nc2ccc3nc(C)sc3c2)cc1`, the inhibition is reported as -15.4% (inactive). With `Cc1cc(NC(=O)COc2ccccc2C#N)no1` the inhibition was -1.79% (inactive). `O=C(Oc1ccc([N+](=O)[O-])cc1)c1ccc(Cl)c(S(=O)(=O)N2CCCCC2)c1` was tested, and the inhibition was -1.4% (inactive). For `Cc1ccc(S(=O)(=O)n2cnc3ccccc32)c(C)c1`, the inhibition was -0.58% (inactive). In the case of `Cc1csc2nc(COC(=O)c3cccc(N(C)C)c3)cc(=O)n12`, the inhibition is reported as 3.78% (inactive). `CONC(=O)c1cc(OCC(F)(F)F)ccc1OCC(F)(F)F` was tested, and the inhibition was -6.8% (inactive). For `CCOC(=O)c1nc(Nc2ccc(C(=O)OC)cc2)c2ccccc2n1`, the inhibition was -3.8% (inactive). In the case of `CCOc1ccc2nc(NC(=O)CSc3nc4c(c(=O)n(C)c(=O)n4C)n3CC)sc2c1`, the inhibition is reported as 1.27% (inactive). `O=C(CCc1nnc2ccc(NCCCN3CCCC3=O)nn12)NCc1ccccc1Cl` was tested, and the inhibition was -0.36% (inactive). With `CCOC12CC(C)(C)CC(C)(CC3=C1C(=O)CC(C)(C)C3)C2` (configuration not stated) the inhibition was 2.34% (inactive). In the case of `CCOC(=O)[C@H]1CCC[C@@H](NS(=O)(=O)c2ccc(NC(C)=O)cc2)C1`, the inhibition is reported as 1.52% (inactive). `COc1cccc(NC(=O)Nc2nnc(N3CCCCC3C)s2)c1` (configuration not stated) was tested, and the inhibition was 43.8% (active). With `Nc1nonc1-n1nnc(C(=O)N/N=C/C2CCCCC2)c1-c1ccccc1` the inhibition was 2.24% (inactive). With `O=c1[nH]cnc(O)c1C(c1ccc(F)cc1)c1c(O)nc[nH]c1=O` the inhibition was -2.73% (inactive). `CC1CCC(CN2CCN=C2N(C)C)CC1` (configuration not stated) was tested, and the inhibition was 0.76% (inactive). For `COc1ccc2nc(Nc3nc4cc5c(cc4s3)OCCO5)sc2c1`, the inhibition was 92.8% (active). In the case of `CCOc1cc(/C=N/NC(=O)c2cc(-c3ccccc3)nc3ccccc23)ccc1O`, the inhibition is reported as -7.58% (inactive).
